# Data published in PubChem BioAssay AID1745848 (National Center for Advancing Translational Sciences (NCATS), 2022).
# Hit rate of the full screen: of about 2,100 compounds, about 940 (45%) were called active. About 48% were inconclusive and are not listed. Calls follow the shape of the dose curve; as a rule, active = well fitted inhibition curve with a large enough effect; inconclusive = small, poorly fitted or top-dose-only effect; inactive = no such curve, though single readings can be large or run the other way. So high a share suggests a set chosen from earlier hits. The list shows a part of the results.
# Test: Confirmatory qHTS for Inhibitors of ATXN expression; also: nearly all actives have a fitted effect of over 65% in size
# Conditions: ATXN2-luciferase reporter cells, luminescence, 24 h; series mostly up to 11.5 µM
# How it was run: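 A titration, incubated 24 h with reporter cells expressing ATXN2-luciferase. Luminescence (SteadyGlo) gives ATXN2 expression, multiplexed GF-AFC fluorescence gives viability; normalised to DMSO and medium-only wells.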
# Potency is read from the fitted curve at half-maximal effect.
row,Compound,Potency
1,CCN(CC)c1ccc(/C=C/c2cccc[n+]2C)c(OC)c1,2.51 µM (active)
2,COc1ccc(CC(=O)Nc2nc(-c3ccc(F)c(F)c3)cs2)cc1OC,4.47 µM (active)
3,Cn1cccc1/C=N/N1CCN(Cc2ccccc2Cl)CC1,inactive
4,C=CCSc1nc2ccccc2n1C(=O)/C=C/c1ccc(OC)c(OC)c1,2.82 µM (active)
5,O=C(Nc1nc(NC(=O)c2ccco2)n(-c2ccccc2)n1)c1ccccc1,3.16 µM (active)
6,Cc1cc(Cl)c(C(=O)Nc2cccc(C(F)(F)F)c2)c(C)n1,11.2 µM (active)
7,O=C(N/N=C/c1cc([N+](=O)[O-])ccc1O)c1c[nH]c2ccccc12,17.8 µM (active)
8,Cc1cccc(Nc2nc(N)nc(CCl)n2)c1C,inactive
9,CCC(=O)NC(c1ccc(OC)c(OC)c1)c1cc(Cl)c2cccnc2c1O (configuration not stated),2.82 µM (active)
10,C/C(=N\NC(=O)CCCNc1ccc(C)cc1)c1ccccn1,14.1 µM (active)
11,Cc1ccc2sc(N(CCCN(C)C)C(=O)c3ccc(S(=O)(=O)N4CCCCCC4)cc3)nc2c1C,28.2 µM (active)
12,O=C(N/N=C(\Cc1ncc[nH]1)c1ccccc1)c1cccnc1,3.16 µM (active)
13,Cc1ccc2ccc3cccnc3c2n1,4.47 µM (active)
14,CCOC(=O)c1ccc(N=c2sc(C(=O)OC)cc(=O)n2-c2ccc(C(=O)OCC)cc2)cc1,3.98 µM (active)
15,Cc1ccc(C(=O)N2CCN(c3ccc(NC(=S)NC(=O)c4cccs4)cc3)CC2)cc1,inactive
16,CCC(CC)C(=O)c1c[nH]c(C(=O)NCc2ccccn2)c1,inactive
17,Cc1cccn2c(=O)c3cc(C(=O)NCCN4CCOCC4)c(=N)n(Cc4ccc(F)cc4)c3nc12,7.08 µM (active)
18,Cn1nnnc1Sc1ncnc2scc(Br)c12,28.2 µM (active)
19,NC(Cc1ccc(F)cc1)c1csc(NC(=O)NC(c2ccccc2)c2ccccc2)n1 (configuration not stated),28.2 µM (active)
20,O=C(N/N=C/c1cc(Br)cc([N+](=O)[O-])c1O)c1ccc(NC(=O)c2ccc(F)cc2)cc1,3.16 µM (active)
21,CC(=NNc1nc2ccccc2o1)c1ncccn1,0.199 µM (active)
22,Cc1ccc(C(=O)NCCN2C3=NC[C@@H](Cc4ccccc4)N3C[C@H]2Cc2ccc(O)cc2)cc1Br,2.82 µM (active)
23,CCc1ccc(N(CC)C(=O)c2ccc3c(Cl)c4c(nc3c2)CCC4)cc1,3.55 µM (active)
24,Cc1ccc(Nc2c(-c3ccccn3)nc3cc(C)ccn23)cc1,3.55 µM (active)

row,Compound,Potency
1,CC(C)C[C@H](N)c1cn([C@@H](CCCCN)C(=O)N2CCNCC2)nn1,inactive
2,COc1ccc(-c2csc(NC(=O)c3ccccc3NS(=O)(=O)c3ccc(F)c(F)c3)n2)cc1,1.78 µM (active)
3,Cn1c(=O)c2cc(NC(=O)Nc3cccnc3)ccc2n1Cc1ccc(Cl)cc1,inactive
4,CCN(CC)c1ccc(/C=N/NC(=O)Cc2cccs2)c(O)c1,2.82 µM (active)
5,Cc1ccn2c(Nc3ccccc3C)c(-c3ccccn3)nc2c1,3.55 µM (active)
6,CCOc1ccccc1NC(=O)CCCc1nc2ccccc2c(=O)[nH]1,2.51 µM (active)
7,CC(C)Cn1c(/C=N/Nc2nc3ccccc3[nH]2)nc2ccccc21,8.91 µM (active)
8,CC(=O)N(C1=C(Cl)C(=O)c2ccccc2C1=O)C1CCCCC1,8.91 µM (active)
9,CCn1c(COc2ccccc2C)nnc1SCC(=O)N1CCN(c2ccccc2)CC1,14.1 µM (active)
10,Oc1c(C(Nc2cccc(C(F)(F)F)c2)c2ccncc2)ccc2cccnc12 (configuration not stated),3.55 µM (active)
11,CCCCC(=O)N(CCOC)c1nnc(-c2ccccc2C)s1,inactive
12,COc1cccc(/C=N/Nc2ncc(C(F)(F)F)cc2Cl)c1O,1.58 µM (active)
13,CSc1ncnc2c1ncn2CC(=O)C1CCC2C3CCC4=CC(=O)CCC4(C)C3CCC12C (configuration not stated),11.2 µM (active)
14,COc1ccc2nc(C)cc(NCc3cccc(C(F)(F)F)c3)c2c1,14.1 µM (active)
15,CC(C)[C@H](CO)Nc1nc(NCc2ccc(S(N)(=O)=O)cc2)c2ncn(C(C)C)c2n1,2 µM (active)
16,CC(Oc1ccc(F)cc1)C(=O)Nc1nc(-c2ccccn2)cs1 (configuration not stated),2.24 µM (active)
17,Cc1cnc(NC(=O)C2CC(=O)N(c3cccc(Cl)c3)C2)s1 (configuration not stated),0.112 µM (active)
18,Cc1ccc(CN2CCC(c3cc(-c4ccc(Cl)cc4)n[nH]3)CC2)cc1,28.2 µM (active)
19,O=C(CNC(=O)c1ccccc1Br)N/N=C/c1ccccc1O,15.8 µM (active)
20,COc1ccc(C(=O)Nn2c(SCC(=O)c3ccccc3)nc3ccccc3c2=O)cc1,15.8 µM (active)
21,CC(C)c1ccc2c(c1)C(N1CCNCC1)Cc1ccc(F)cc1S2 (configuration not stated),28.2 µM (active)
22,CN(CC(=O)Nc1ccc(Cl)c(C(F)(F)F)c1)C(=O)c1cccnc1Sc1ccccc1,inactive
23,COc1ccc(OCc2cccc(C(=O)Nn3cc([N+](=O)[O-])cn3)c2)cc1,0.398 µM (active)
